TDP1 cell noCPT = qHTS for Inhibitors of human tyrosyl-DNA phosphodiesterase 1 (TDP1): qHTS in cells in absence of CPT; DT40 Tdp1-/- hTDP1 cells, no CPT, ATP luminescence, 48 h; Potency, µM (series often up to 46.2 µM), inactives show at the highest dose activity change, negative = growth inhibition, most hits filed as inhibitors; 15% of 420,000 active; note: potency is the fitted concentration of half-maximal effect; nearly all actives have a fitted effect of over 55% in size
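A cellular qHTS used chicken DT40 cells lacking endogenous Tdp1 but carrying stably transfected human TDP1. Compounds were applied without camptothecin, and cell growth kinetics were judged by ATP-dependent luminescence after ≥48 hr.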
ELG1 DNA repair = qHTS screen for small molecules that inhibit ELG1-dependent DNA repair in human embryonic kidney (HEK293T) cells expressing luciferase-tagged ELG1. HEK293T ELG1-luciferase reporter, luminescence, 16 h; DNA damage induced by 5-fluorouridine. Potency, µM (highest dose often 46.1 µM), for inactives: at the top dose activity change, negative = inhibition, most hits filed as inhibitors. 2.3% of 330,000 active. AID 504467, 2011; note: potency is the fitted concentration of half-maximal effect; nearly all actives have a fitted effect of over 55% in size
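Step one: seed 2,000 cells per well. Step two: pin-transfer compound or DMSO alongside 5-fluorouridine. Step three: incubate 16 hr, 37 °C, 5% CO2. Step four: add ONE-Glo, wait 30 min, read luminescence.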
IL1B secr inh = qHTS for Inhibitors of Inflammasome Signaling: IL-1-beta AlphaLISA Primary Screen. THP-1 LPS/ATP IL-1B secretion, AlphaLISA, 16 h; stronger effect = lower value. activity change, % at 57.5 µM. 4.7% of 360,000 active. AID 743279, 2014; in the data active = activity change below about -50%; inconclusive = mostly about -30% to -49%
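THP-1 cells pretreated 1 hr with compounds (up to 57.5 uM final), then stimulated with LPS (250 ng/mL final) plus ATP (1.25 mM final); secreted IL-1B measured by AlphaLISA after 16 hr, decreased signal indicating inhibition.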
HT1080-NT tox = qHTS for induction of synthetic lethality in tumor cells producing 2HG: qHTS for the HT-1080-NT fibrosarcoma cell line; HT-1080-NT fibrosarcoma viability, CellTiter-Glo ATP luminescence, 48 h; 1.6% of 360,000 active; Potency, µM (doses to about 46.1 µM), inactives show at the top dose activity, negative = less viability, actives largely listed as cytotoxic;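 note: NT is the 2HG producing partner of a matched IDH1 knockdown line; potency is the fitted concentration of half-maximal effect; 0% = DMSO-treated cells and -100% = media-only wells without cells; nearly all actives have a fitted effect of over 55% in size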
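Read-out is CellTiter-Glo luminescence after 10 minutes at room temperature, following 48 hours' compound treatment of HT-1080-NT cells (750 cells/well, RPMI, 5% FBS, 37 degrees C).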
HT1080 IDH1KD tx = qHTS for induction of synthetic lethality in tumor cells producing 2HG: qHTS for the HT-1080-IDH1KD cell line | HT-1080 IDH1 knockdown viability, ATP luminescence, 48 h | Potency, µM (series often up to 46.1 µM), for inactives: top-dose activity, negative = toxicity, actives largely listed as cytotoxic | 2% of 360,000 active | AID 686971, 2013;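 note: potency is the fitted concentration of half-maximal effect; 0% = DMSO wells and -100% = cell-free medium wells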
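Assay cells: HT-1080 with IDH1 knockdown, 750 per well, RPMI/5% FBS. Exposure: 48 h at 37 °C following 2 h pre-incubation. Read: CellTiter-Glo luminescence; fitted concentration-response, curve class assigned.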
DT40 TDP1 CPT = qHTS for Inhibitors of human tyrosyl-DNA phosphodiesterase 1 (TDP1): qHTS in cells in presence of CPT; chicken DT40 Tdp1-/-;hTDP1 cells + 20 nM CPT, ATP luminescence, 48 h; Potency, µM (top dose mostly 46.2 µM), for inactives: top-dose activity change, negative = growth inhibition, most hits filed as inhibitors; 12% of 420,000 active; AID 686979, 2013; note: potency is the fitted concentration of half-maximal effect; nearly all actives have a fitted effect of over 55% in size
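Cell growth measured by CellTiter-Glo luminescence after a minimum 48 h, 37 C compound exposure with 20 nM CPT in Tdp1-knockout DT40 cells stably expressing hTDP1, seeded 400/well; qHTS titration format.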
* hit, by the source's call; ? = inconclusive; . = no result given; [ ] = remark or other dose. Sampled rows, rich in hits. Any-hit rate of the full collection: about 19%. Unless noted, calls come from the whole dose curve; as a rule, active = well fitted curve in the direction sought with a large enough effect; inconclusive = small, poorly fitted or top-dose-only effect, or another doubt; inactive = no such curve, though single readings can be large; an effect the other way counts as inactive or inconclusive. Unless noted, % is set by controls: 0 for no effect and ±100 for the full control effect.

SMILES	TDP1 cell noCPT	ELG1 DNA repair	IL1B secr inh	HT1080-NT tox	HT1080 IDH1KD tx	DT40 TDP1 CPT
O=CNc1cc(-c2ccc(C(=O)NC3CC3)cc2)cn2c(-c3ccc(F)c(Cl)c3)cnc12	13µM*	.	0.0	?	?	18.4µM*
CC(=O)c1sc(NC(=O)C2CCN(c3ncnc4sc(C)c(C)c34)CC2)nc1-c1ccccc1	?	-2.8%	13.0	-10.6%	-1.4%	?
O=C(NCc1ccccn1)c1cnn(-c2nccc(-c3cccs3)n2)c1C1CC1	-6.1%	.	.	.	.	19.0%[9.04 µM]
Cc1cc2c(cc1S(=O)(=O)N(C)CC(=O)Nc1cccc(C#N)c1)OCC(=O)N2	-18.0%	.	.	.	.	3.6%
Cc1ccc(/C=C/c2onc(C)c2S(=O)(=O)N2CCC(C(=O)NCc3ccc(OC(C)C)cc3)CC2)cc1	-24.1%	.	.	.	.	?
CN(C)S(=O)(=O)c1cccc(NC(=O)CSc2nc3c(cc2C#N)C(=O)CC(C)(C)C3)c1	7.31µM*	?	-58.4*	?	?	9.2µM*
COc1cccc(C(=O)N2CCN(Cc3ccc(OC)cc3OC)CC2)c1	-4.1%	-18.1%	-16.8	-7.8%	9.4%	0.2%
CC1(Cc2ccc(Cl)cc2)C(=O)Nc2ccc(S(=O)(=O)NC3CCCCC3)cc21 (centres undefined)	?	.	-7.8	?	?	?
COc1ccc(-c2ccc(SCC(=O)c3ccc(F)cc3)nn2)cc1OC	?	-28.8%	?	-7.3%	-2.8%	?
CCn1c(CCC(=O)Nc2cc(F)ccc2C)nc2cc(S(=O)(=O)N(C)C)ccc21	-13.3%	-4.8%	1.5	7.9%	5.1%	?
CC(=O)Nc1ccc(OS(=O)(=O)c2cc(Cl)ccc2C)cc1	14.6µM*	-5.9%	27.3	-3.6%	-5.5%	20.6µM*
Cc1cccc(C)c1NC(=O)C(=O)NCC(c1ccc2c(c1)OCO2)N1CCN(C)CC1 (centres undefined)	-4.5%	.	.	.	.	-7.6%
Cc1cc(C(=O)Nc2ccc(Nc3ccccc3)cc2)ccc1[N+](=O)[O-]	4.61µM*	?	-64.9*	-24.5%	?	3.26µM*
COc1cc(/C=N/NC(=S)Nc2cccc(S(=O)(=O)N(C)C)c2)ccc1O	18.4µM*	?	-98.0*	-17.5%	-0.3%	?
CCOC(=O)C(C)(C)N(Cc1ccccc1C)S(=O)(=O)c1ccc(Cl)c([N+](=O)[O-])c1	11.6µM*	?	-96.8*	?	?	?
CCN1CCN(c2ccc(S(=O)(=O)N3CCOCC3)cc2NC(=O)C(C)Oc2ccc(Cl)cc2)CC1 (centres undefined)	18.4µM*	?	-8.1	-19.2%	-1.6%	?
Cc1ccc(C(=O)Nc2ccccc2C(=O)OCc2cc(=O)n3nc(C4CC4)sc3n2)cc1	-11.9%	.	.	.	.	5.5%
COc1cc(C)ccc1OCc1cc(C(=O)NCCN2CCOCC2)no1	-1.6%	?	-6.9	12.9%	-2.3%	5.0%
O=C(c1cc(-c2ccncc2)nc2ccc(Cl)cc12)N1CCN(Cc2ccc3c(c2)OCO3)CC1	23.1µM*	14.6µM*	-83.0*	-6.1%	-10.6%	16.4µM*
COc1ccccc1NS(=O)(=O)c1cccc(NC(=O)Nc2cccc(Cl)c2)c1	20.6µM*	?	-65.0*	-6.4%	?	20.6µM*
O=C(CCN1CCOCC1)NNC(=S)NC(=O)c1ccc(Br)cc1	13µM*	?	3.8	-13.1%	-5.4%	14.6µM*
O=C1CCCC2[C@@H]3CCC[N@+]4([O-])CCC[C@H](CN12)C34 (some centres undefined)	1.4%[9.04 µM]	.	.	.	.	6.1%[9.04 µM]
C[C@@H]1CN([C@H](C)CO)C(=O)CCCn2nncc2CO[C@H]1CN(C)CC1CC1	-2.3%	.	0.7	19.9%	22.2%	3.2%
COc1ccc(OC)c(-c2ccnc(-n3ncc(C(=O)NC(C)(C)CO)c3C3CC3)n2)c1	-14.3%	.	.	.	.	-3.4%[9.04 µM]
CC(=O)N1c2ccc(S(=O)(=O)N3CCC(C(=O)N4CCN(c5ccccc5F)CC4)CC3)cc2CC1C (centres undefined)	?	20.6µM*	3.5	0.8%	0.7%	25.9µM*
SMILES	TDP1 cell noCPT	ELG1 DNA repair	IL1B secr inh	HT1080-NT tox	HT1080 IDH1KD tx	DT40 TDP1 CPT
CCCc1cc(-c2[nH]ncc2-c2ccc(C(=O)OCC)o2)c(O)cc1O	?	?	-83.9*	?	?	?
O=C(/C=N/O)Nc1ccc2sc3ccccc3c2c1	?	20.2%	-99.7*	?	?	6.4%
CCC(C)OC(=O)C[N+](C)(C)CCOC1CC2CCC1(C)C2(C)C (centres undefined)	1.46µM*	?	-27.7	-15.4%	-23.5%	1.16µM*
CCCCCC(CC(=O)NO)C(=O)NC(C(=O)N1CCCC1CO)C(C)C (centres undefined)	1.84µM*	-23.7%	-13.2	-9.7%	-20.3%	2.59µM*
CCOC(=O)Nc1ccc(/C=C/c2ccnc3ccccc23)cc1	12.6µM*	.	.	.	.	?
COc1cccc(-c2nnc(SCC(=O)N3CCOCC3)o2)c1	-23.1%	?	14.9	3.0%	8.0%[9.24 µM]	-20.0%
COc1ccccc1CNc1nc(NCCOc2ccccc2Cl)c2sccc2n1	11.6µM*	.	-85.6*	23.1µM*	?	10.3µM*
O=C1CN(C(=O)COc2ccc(Cl)cc2Cl)C(c2ccccc2)c2cc(F)ccc2N1 (centres undefined)	?	.	.	.	.	16.4µM*
CCc1sc(C(=O)Nc2ccc3c(c2)OCO3)cc1C	?	?	-80.3*	-5.7%	-3.5%	-2.8%
Clc1ccc(-c2ccc(-c3nn4c(-c5ccco5)nnc4s3)o2)cc1	10.3µM*	.	-16.8	-2.5%	-8.5%	?
CCc1ccccc1NC(=O)CC(C)n1nc(C)cc1C (centres undefined)	-13.9%	.	.	.	.	-2.9%
O=C(NC(Cc1ccc(O)cc1)C(=O)N=Nc1c(O)[nH]c2ccccc12)c1ccccc1 (centres undefined)	-19.0%	.	-1.8	6.2%	15.5%	-2.7%
C[C@@H]1CCCCO[C@H](CN(C)C(=O)CCC(F)(F)F)[C@@H](C)CN([C@H](C)CO)C(=O)c2cc(NC(=O)c3ccncc3)ccc2O1	?	.	?	-2.6%	-6.6%	?
CCOc1ccccc1NC(=O)C(OC(=O)c1ccc(NC(=O)CC#N)cc1)c1ccccc1 (centres undefined)	?	?	-6.0	-7.2%	-13.7%	-26.1%
COc1ccc(NC(=O)c2ccncc2)cc1S(=O)(=O)N1CCCCC1	0.6%	.	30.1	1.0%	-0.8%	-3.2%

Bioassay records: PubChem, National Center for Advancing Translational Sciences (NCATS)
